Measured values from PubChem BioAssay.

These compounds were tested against Dihydroorotate dehydrogenase (quinone), mitochondrial (Plasmodium falciparum (isolate 3D7)) (UniProt Q08210) (assay: PfDHODH enzyme inhibitors, primary screen, biochemical, C-terminal His tag, absorbance 600 nm (AID 1175;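 note: recombinant parasite enzyme with a five histidine tag at its C terminus; test concentration not given here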)). Settings: DCIP absorbance 600 nm, higher = more signal, called active from +8 up or from −8 down.
Dihydroorotate dehydrogenase (quinone), mitochondrial (Plasmodium falciparum (isolate 3D7)), sequence (Q08210 whole entry, looked up): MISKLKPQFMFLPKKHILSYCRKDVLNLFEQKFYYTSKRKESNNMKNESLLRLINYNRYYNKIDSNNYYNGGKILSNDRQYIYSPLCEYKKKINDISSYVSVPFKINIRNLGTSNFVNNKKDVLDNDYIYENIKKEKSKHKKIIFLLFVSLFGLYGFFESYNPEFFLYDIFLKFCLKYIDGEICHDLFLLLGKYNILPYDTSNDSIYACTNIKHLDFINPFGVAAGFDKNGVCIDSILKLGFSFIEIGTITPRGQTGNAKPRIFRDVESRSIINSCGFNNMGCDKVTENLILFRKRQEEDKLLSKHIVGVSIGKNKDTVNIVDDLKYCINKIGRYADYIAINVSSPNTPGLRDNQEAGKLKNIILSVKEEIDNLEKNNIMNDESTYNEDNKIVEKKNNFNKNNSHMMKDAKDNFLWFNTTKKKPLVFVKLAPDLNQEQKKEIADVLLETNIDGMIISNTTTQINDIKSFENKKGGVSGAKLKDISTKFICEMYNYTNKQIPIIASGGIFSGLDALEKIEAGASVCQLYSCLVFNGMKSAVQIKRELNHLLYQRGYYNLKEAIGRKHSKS

Composite z-score, inactive:
COC(=O)[C@]1(Cc2ccccc2CN=[N+]=[N-])N=C(c2ccc(OCCCO)cc2)O[C@@H]1c1ccccc1N=[N+]=[N-] -0.123
O=C1O[C@H](c2ccccc2)[C@H](c2ccccc2)N2[C@H]1[C@@H](C(=O)O)[C@]1(C(=O)Nc3ccc(C#CC4(O)CCCCCC4)cc31)[C@H]2c1ccccc1OCCO -2.25
COCCOC(=O)N1C(=O)[C@@]2(c3ccccc31)[C@H](C(=O)Nc1nc3ccccc3s1)[C@H]1C(=O)O[C@H](c3ccccc3)[C@H](c3ccccc3)N1[C@@H]2c1ccccc1OCCO 1.38
[N-]=[N+]=Nc1ccccc1C[C@]1(C(N)=O)COC(c2ccc(OCCCO)cc2)=N1 -0.265
CCOC(=O)C1=CCC(c2cccn2C(=O)OC(C)(C)C)N(S(=O)(=O)c2ccc(C)cc2)C1 (stereo unspecified) 0.068
O=C1C2C=CC(C(O)C(c3ccccc3)c3ccccc3)N(Nc3ccccc3F)C2C(=O)N1c1ccccc1 (stereo unspecified) 1.68
COc1cc(Cc2cc3c(c(-c4ccccc4)n2)[Si](C(C)C)(C(C)C)OC3)cc(OC)c1OC 0.021
CC1(C)OB(/C=C\CC(OC(=O)c2ccncc2)c2ccccc2)OC1(C)C (stereo unspecified) -0.413
COC(=O)[C@@]1(Cc2ccc(F)cc2)[C@H]2c3cc(C(=O)N(C)C)n(Cc4ccc(C(F)(F)F)nc4)c3C[C@H]2CN1C(=O)c1ccccc1 0.0058
Cc1ccc(S[C@]2(C(=O)NC(C)C)CC(=O)N(Cc3ccccc3)[C@@H]2c2ccc(CO)cc2)cc1 -1.33
CN1C(=O)C2C=CC(C(O)c3ccc([N+](=O)[O-])cc3)N(Nc3ccccc3)C2C1=O (stereo unspecified) 0.003
C=CCNC(=O)[C@@H]1[C@H]2C(=O)O[C@H](c3ccccc3)[C@H](c3ccccc3)N2[C@H](c2ccc(OCCO)cc2)[C@@]12C(=O)Nc1ccc(C#CC3=CCCCC3)cc12 0.106
O=C/C=C/c1ccc(-c2ccccc2)cc1 -2.53
CCCCCCc1nc(Cc2cc(OC)c(OC)c(OC)c2)c(C)c2c1[Si](C(C)C)(C(C)C)OC2 -3.29
[N-]=[N+]=Nc1ccccc1C[C@]1(C(=O)N2CCCCC2)N=C(c2ccc(OCCCO)cc2)O[C@H]1c1ccccc1 -0.343
COc1ccc(C(O)C2C=CC3C(=O)N(C)C(=O)C3N2Nc2ccccc2)cc1 (stereo unspecified) -0.685
COc1ccc(C(=O)Nc2ccc(CN3C(=O)[C@]4(O[C@H](CC(=O)N(CCO)Cc5ccccc5)[C@@H]([Si](C)(C)c5ccc(OC)cc5)[C@@H]4C)c4ccccc43)cc2)cc1 -0.633
C=C(COC)C(=O)CC[C@@H](OC(=O)c1ccccc1-c1ccccc1C(=O)O)c1ccccc1OCCO -1.57
C=C1C(=O)C=C2CN(C(=O)c3ccccc3)[C@@](Cc3ccc(F)cc3)(C(=O)OC)[C@@H]12 -1.67
C=CCOC(=O)[C@@H]1[C@H]2C(=O)O[C@H](c3ccccc3)[C@H](c3ccccc3)N2[C@H](c2ccc(OCCOC(=O)[C@H]3C[C@H]4C(=O)N[C@@H](CCCCN(C)C)C(=O)N4[C@H]3c3cccc(OCCO)c3)cc2)[C@@]12C(=O)Nc1ccccc12 0.0193
COCCCNC(=O)[C@@]1(Cc2ccccc2I)c2ccccc2C(=O)N(Cc2ccccc2OC)[C@H]1c1ccc(CO)cc1 0.671
COCCCNC(=O)[C@@]1(Cc2ccccc2I)c2ccccc2C(=O)N(C2CCCCC2)[C@H]1c1ccc(CO)cc1 0.154
O=C1C2C=CC(C(O)C3CCCCC3)N(Nc3ccccc3F)C2C(=O)N1c1ccccc1 (stereo unspecified) -0.572
COC(=O)C1(CC(C)C)C=C2C(=C(C)C(=O)C2C)CN1 (stereo unspecified) -1.11
CCOC(=O)C=C1C[C@@H](c2cccc([N+](=O)[O-])c2)O[C@@H](c2cccc([N+](=O)[O-])c2)O1 0.917
CC(C)Cc1ccc(CN2CC[C@@H](NC(=O)c3ccccc3)C2)cc1 0.228
COc1ccc(CCNC(=O)[C@@]2(c3ccc([N+](=O)[O-])cc3)CC(=O)N(C3CCCCC3)[C@@H]2c2ccc(CO)cc2I)cc1 1.45
COC(=O)[C@]1(Cc2ccccc2N=[N+]=[N-])N=C(c2ccc(OCCCO)cc2)O[C@@H]1c1ccccc1CN=[N+]=[N-] 1.71
C=C(C(=O)CC[C@@H](OC(=O)c1ccccc1-c1ccccc1C(=O)O)c1ccc(OCCO)cc1)C(C)C -1.29
CC(C)[Si]1(C(C)C)OCc2cc(-c3ccc(-c4ccc(Cl)c(Cl)c4)o3)nc(-c3ccc(Oc4ccccc4)cc3)c21 0.936
O=C1C2C=CC(C(O)c3ccccn3)N(Nc3ccc([N+](=O)[O-])cc3)C2C(=O)N1c1ccccc1 (stereo unspecified) 0.128
O=C1OC[C@@H](c2ccccc2)n2cc(/C=C/c3ccccc3)cc21 -2.31
CC[C@@H](O[Si](C#C[Si](C(C)C)(C(C)C)C(C)C)(C(C)C)C(C)C)c1cn([C@H](C)c2ccccc2)nn1 0.308
O=C1OCCC/C=C\[C@H]2OC34C=CCN(Cc5ccccc5)C(=O)[C@H]3N(CCO)C(=O)[C@@H]4C12 (stereo partly specified) -0.0771
COc1ccc(C(=O)Nc2cccc(CN3C(=O)[C@]4(O[C@H](CC(=O)N(CCO)Cc5ccccc5)[C@@H]([Si](C)(C)c5ccc(OC)cc5)[C@@H]4C)c4ccccc43)c2)cc1 -1.92
COC(=O)[C@@]1(Cc2ccc(F)cc2)[C@H]2c3cc(C(=O)N4CCCC4)n(CCc4c[nH]c5cc(F)ccc45)c3C[C@H]2CN1C(=O)c1ccccc1 -0.362
